Screening data from PubChem.
Compounds with a hit are over-represented: about 3.8% of the library has one in this group of screens.
Wnt act: activates Wnt/beta-catenin signaling in a reporter cell assay. activator, plate reader. activation, % at 9.35 µM. hit rate 1.2% among 300,000. AID 743398; in the data active means activation above about 30%, passing the limit was not always enough; inconclusive means no clear call, values can overlap the other calls;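 further: 0% = neutral control wells and 100% = positive control wells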
HSF1 activator: increases HSF-1 driven luciferase reporter signal; NIH3T3-HGL HSF-1 luciferase reporter, MG132, 8 h; 100% = twice DMSO control signal; activation, % at 9 µM; AID 504408; hit rate 1.7% among 300,000;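 active means mean replicate activation of at least 50% with a set share of replicates each reaching 50%; inconclusive means only one of those two conditions met; inactive means mean below 50% and too few replicates reaching it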;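 further: 0% = median of the neutral control wells and 100% = twice that signal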
MITF TRPM1 HTS: increases MITF-driven TRPM1 promoter luciferase signal; activation, % at 12.5 µM; AID 588334; hit rate 0.75% among 300,000; SK-MEL-5 TRPM1-promoter luciferase, 24 h; % of positive control, neutral wells = 0;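 active means mean activation of at least 80% with every replicate also reaching 80%; inconclusive means mean reaches 80% but some replicate falls short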;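 further: 0% = neutral control wells and 100% = parthenolide positive control wells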
HSF1 inhib: HSF1 inhibition; NIH3T3-HGL HSE-luciferase, MG132-induced, luminescence 8 h; hits give low values; activity change, negative = inhibition, % at 7.5 µM (by protocol); hit rate 0.77% among 300,000; AID 2098;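 active means more than half of replicate wells show activity change below -50%, luminescence cut by over half; inconclusive means some wells, but at most half, below -50%; inactive means no replicate well below -50%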;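 further: luciferase reports HSF-1 transcriptional activity via heat shock element; 0% = median of DMSO wells and -100% = zero luminescence signal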
esBAF inh: blocks esBAF chromatin remodeling in mouse ES cells. Bmi1-luciferase knock-in reporter, 24 h; 100% = twice the neutral-well signal. hit rate 2% among 350,000. AID 602393. reporter increase, % at 12.5 µM; in the data active means activation above about 40%; inconclusive means no clear call, values can overlap the other calls;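 further: 0% = median of the plate's neutral control wells and 100% = double that signal; a rise in the Bmi1 reporter signal indicates esBAF inhibition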
Numbers without * were called inactive; ? = inconclusive; nt = not tested or not shown.

SMILES	Wnt act	HSF1 activator	MITF TRPM1 HTS	HSF1 inhib	esBAF inh
O=C(Nc1ccc(Cl)cc1)c1csc([C@@H]2O[C@H](CO)[C@@H](O)[C@H]2O)n1	2	nt	nt	nt	45*
O=C(Nc1ccc(OCC(=O)N2CCOCC2)cc1)c1ccccc1Cl	5	-15	42	1	-33
COCCNC(=O)C[C@H]1C[C@@H]2c3cc(NC(=O)Nc4ccc(F)cc4)ccc3O[C@@H]2[C@@H](CO)O1	nt	nt	nt	nt	3
CCOc1ccc2nc(NC(=O)C3CCN(C(=O)c4ccco4)CC3)sc2c1	21	13	77	12	65*
Cc1nc(C(=O)NNC(=O)c2ccccc2Cl)c(C(F)(F)F)o1	1	-15	nt	-4	nt
CC(C)CC#Cc1ccc2c(c1)O[C@@H](CN(C)C(=O)Cc1cccnc1)[C@H](C)CN([C@H](C)CO)S2(=O)=O	nt	nt	nt	nt	6
CCc1ccc(-c2nc(CSCC(=O)NCc3ccco3)c(C)o2)cc1	-4	-77	-30	-72*	nt
O=C(N=C1N=C2C=CC=CN2Cc2ccccc21)c1ccc(S(=O)(=O)N2CCOCC2)cc1	-1	nt	84*	nt	nt
CC1C=NC(S(=O)(=O)N2CC[C@@H]3[C@H]2c2cc(-c4ccc(F)cc4)ccc2N(C)[C@H]3CO)=N1 (stereo partly specified)	nt	nt	nt	nt	4
Cc1nnc(NC(=O)c2nc(S(=O)(=O)Cc3ccccc3C)ncc2Cl)s1	-8	-83	-81	-77*	-7
Cc1ccc(NC(=O)CSC2=C(C#N)C(c3ccc4c(c3)OCO4)CC(=O)N2)cc1C (stereo unspecified)	-1	14	-10	18	-3
S=c1[nH]nc(-c2ccc(Br)cc2)n1Cc1ccco1	-1	1	-11	-2	13
O/N=C(\Cc1cscn1)c1ccc(O)cc1O	-3	6	4	-3	49*
O=C(CCNc1ccc(Br)cc1)c1cccc([N+](=O)[O-])c1	0	66*	-13	32	nt
C[C@@H]1CN([C@@H](C)CO)C(=O)c2cccc(NS(=O)(=O)c3cccs3)c2O[C@@H]1CN(C)Cc1ccncc1	nt	nt	nt	nt	-2
O=C(Nc1ccccc1)c1cc(C2CCCN(C(=O)c3cccs3)C2)on1 (stereo unspecified)	34*	nt	nt	nt	56*
C[C@@H]1CN([C@@H](C)CO)C(=O)Cc2cc(NC(=O)Cc3ccccc3)ccc2O[C@@H]1CN(C)C(=O)Nc1cccc2ccccc12	nt	nt	nt	nt	1
O=C(N/N=C/C(Br)=C\c1ccccc1)c1n[nH]c2c1CCC2	nt	211*	3	210	2
CCCNC(=O)c1cc(Cl)c(NC(=O)C2=CSCCO2)cc1OC	20	26	80	12	92*
CSc1ccccc1C(=O)Nc1cccc([N+](=O)[O-])c1C	2	-45	14	-34	nt
FC(F)(F)c1ccccc1Cc1c(-c2ccc(Cl)cc2)nc2ccc(Cl)cn12	11	nt	nt	nt	64*
Cc1ccc(Sc2cc(C)nc(-c3ccccn3)n2)cc1	33*	2	nt	11	nt
COc1ccc(OCc2cc(C(=O)N3CCCC(CO)C3)no2)c2ccccc12 (stereo unspecified)	33*	49	22	38	nt
COC(=O)c1sccc1-c1ccc(C(=O)Nc2cccc(Cl)c2)o1	nt	30	nt	8	51*
S=C(Nc1ccccc1)N1CCC(C2CCN(C(=S)Nc3ccccc3)CC2)CC1	nt	-2	nt	-7	nt
SMILES	Wnt act	HSF1 activator	MITF TRPM1 HTS	HSF1 inhib	esBAF inh
CC(=NCCc1ccccc1)C1=C(O)CSC1=O	nt	-83	1	-79*	nt
Cc1ccc(S(=O)(=O)N(C)C[C@@H]2Oc3ccc(NC(=O)Nc4ccc(F)cc4)cc3C(=O)N([C@H](C)CO)C[C@H]2C)cc1	nt	nt	nt	nt	-5
O=C(Nc1cccc(-c2ccc(N3CCOCC3)nn2)c1)c1cccc(Cl)c1	35*	nt	nt	nt	71*
N/C(=N\OC(=O)Cc1ccc(Cl)cc1)c1ccccn1	nt	8	78	6	47*
Cc1ccnc(NC(=O)COc2ccc3c(c2)CCC3)c1	-19	13	42	3	53*
Cc1ccc(NC(=O)CCC(=O)NNC(=O)C(C)(C)C)c(C)c1	40*	-3	6	-2	nt
COc1ccc2cc(-c3nc4ccccc4n3C)c(=O)oc2c1	13	43	90*	11	87*
CCC(=O)Nc1ccc2c(c1)C(=O)N(C)C[C@@H](OC)[C@@H](C)CN(Cc1cccc(F)c1)[C@H](C)CO2	nt	nt	nt	nt	-2
Cc1cccc(NC(=S)N/C(=N/S(=O)(=O)c2ccccc2)c2ccccc2)c1	-4	40	1	31	78*
C/C(=N\N=C(/C)c1cccc(N)c1)c1cccc(N)c1	9	64*	nt	28	nt
COc1ccc(C(=O)O/N=C(\N)c2ccccc2)cc1	27	-45	49	-46	-22
O=C(O)c1cccc(NC(=O)c2cccc(S(=O)(=O)N3CCCCC3)c2)c1	nt	1	6	-11	8
O=C(CCCOc1ccc(Cl)cc1)N1CCCCC1	7	17	49	6	17
CC(=NC1CCCCC1)C1=C(O)c2ccccc2C1=O	?	39	90*	21	14
C[C@H](CO)N1C[C@H](C)[C@H](CN(C)S(=O)(=O)c2ccccc2)OCCCC[C@H](C)Oc2ccc(NS(=O)(=O)c3ccc(Cl)cc3)cc2C1=O	nt	nt	nt	nt	4
O=C(C[C@@H]1C[C@H]2c3cc(NC(=O)CC4CC4)ccc3O[C@H]2[C@@H](CO)O1)NCc1cccc(F)c1	nt	nt	nt	nt	-4
Oc1c(N=Nc2ccccn2)ccc2ccccc12	27	265*	nt	184	-76
COc1ccc(-c2ccc(-c3noc(C)n3)c(OC)n2)cc1	nt	22	91*	19	?
O=C(C[C@H]1C=C[C@@H](NC(=O)Nc2cc(F)ccc2F)[C@H](CO)O1)NCc1ccc2c(c1)OCO2	nt	nt	nt	nt	0
COc1cc(CNC2CCCC2)cc(OC)c1	1	59*	-3	28	-2
O=C(COC(=O)/C=C/c1ccc(C(F)(F)F)cc1)NC1CC1	-2	-58	4	-56*	-3
CCOc1ccc(C(=O)Nc2ncn[nH]2)cc1	-1	1	nt	-13	3
O=C(O)c1ccc(-n2cc(C(=O)c3ccccc3O)cn2)cc1	4	-1	12	-3	7
N=c1c(C(=O)NCCc2ccccc2)cc2c(=O)n3ccccc3nc2n1Cc1ccco1	0	75*	15	46	2
CN(C)/C=C1/C(=O)N(c2ccc([N+](=O)[O-])cc2)N=C1c1ccccc1	nt	56*	nt	35	nt
SMILES	Wnt act	HSF1 activator	MITF TRPM1 HTS	HSF1 inhib	esBAF inh
CC1CCN(S(=O)(=O)c2cccc(C(=O)NCc3cccs3)c2)CC1	nt	0	-13	-10	-8
CN(C)c1ccc(/C=N/NC(=O)C2COc3ccccc3O2)o1 (stereo unspecified)	-2	-84	5	-78*	nt
COc1ccc([C@@H]2C[C@@H](c3ccccc3)Oc3c(C)ccc(C(C)C)c32)cc1	-5	-74	nt	-66*	nt
CC1(C)CC(=O)C(N=Nc2ccc(OC(F)F)cc2)=C(O)C1	14	-64	25	-56*	nt
CCCSc1nnc(Sc2nnnn2-c2ccccc2)s1	nt	123*	nt	109	8
CN1C(=O)c2cc(NC(=O)C3CCOCC3)ccc2OC[C@H]2O[C@H](CC(=O)NCc3ccc4c(c3)OCO4)CC[C@H]21	nt	nt	nt	nt	0
